What all share (assay): DAPPL (digital affinity profiling via proximity ligation, sequencing); 10 mM Tris-HCl pH 7.5, 50 mM NaCl, 1 mM DTT, 4% glycerol, room temperature, 30 min; GST-TFs on glutathione beads, 16-mer random dsDNA library, 0.1% formaldehyde crosslink after washing; high values mean tight binding
The target of experiment [1] is T1, FLI1 (Homo sapiens, UniProt Q01543 1-452).
T1 sequence: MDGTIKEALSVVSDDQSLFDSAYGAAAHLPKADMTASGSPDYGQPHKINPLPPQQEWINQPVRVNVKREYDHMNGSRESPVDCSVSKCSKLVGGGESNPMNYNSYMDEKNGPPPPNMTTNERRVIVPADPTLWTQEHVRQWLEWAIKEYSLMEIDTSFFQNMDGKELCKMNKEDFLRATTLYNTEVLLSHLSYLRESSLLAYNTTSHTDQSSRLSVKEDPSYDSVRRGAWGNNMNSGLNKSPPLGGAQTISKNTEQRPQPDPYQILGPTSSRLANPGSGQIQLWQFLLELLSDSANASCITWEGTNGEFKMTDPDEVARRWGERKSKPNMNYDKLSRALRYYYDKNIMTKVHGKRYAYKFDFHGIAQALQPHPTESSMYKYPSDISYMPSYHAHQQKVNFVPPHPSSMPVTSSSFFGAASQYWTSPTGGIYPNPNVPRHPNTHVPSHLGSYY
The settings on record: protein: recombinant; tags: N-terminal GST; dsDNA, one strand shown. The method, boiled down:
(§1)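 Binding signal is defined as a hexamer's read frequency for one factor over its frequency for the tag-only sample. To obtain reads, GST-fused human transcription factors were expressed in yeast, captured on glutathione beads, barcoded with DNA and pooled with that sample. Pools met 200 nmole of a 16-mer random double-stranded DNA library in Tris/NaCl/DTT/glycerol buffer for 30 min at room temperature before washing, 0.1% formaldehyde crosslinking, proximity ligation (BsaI/T4 ligase, 1 h, 37 °C), PCR and Illumina NextSeq500 sequencing.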

In experiment [2] the target is T2, ELK1 (Homo sapiens, UniProt P19419 1-428).
T2 sequence: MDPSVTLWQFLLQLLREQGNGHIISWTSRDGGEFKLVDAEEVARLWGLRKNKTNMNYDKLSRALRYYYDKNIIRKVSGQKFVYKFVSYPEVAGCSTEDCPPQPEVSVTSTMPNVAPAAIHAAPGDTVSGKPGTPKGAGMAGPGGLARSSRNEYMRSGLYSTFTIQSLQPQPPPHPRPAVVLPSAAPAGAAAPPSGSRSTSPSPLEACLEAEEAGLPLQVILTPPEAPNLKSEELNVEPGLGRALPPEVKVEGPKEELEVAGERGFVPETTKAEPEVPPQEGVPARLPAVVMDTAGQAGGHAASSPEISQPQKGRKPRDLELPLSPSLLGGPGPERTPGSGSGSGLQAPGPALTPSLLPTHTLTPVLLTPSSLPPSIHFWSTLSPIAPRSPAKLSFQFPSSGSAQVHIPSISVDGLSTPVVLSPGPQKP
The settings on record: protein: recombinant; tags: N-terminal GST; dsDNA, one strand shown. The method, boiled down:
as §1

Experiment [3] concerns the target T3, GABPA (Homo sapiens, UniProt Q06546 1-454).
T3 sequence: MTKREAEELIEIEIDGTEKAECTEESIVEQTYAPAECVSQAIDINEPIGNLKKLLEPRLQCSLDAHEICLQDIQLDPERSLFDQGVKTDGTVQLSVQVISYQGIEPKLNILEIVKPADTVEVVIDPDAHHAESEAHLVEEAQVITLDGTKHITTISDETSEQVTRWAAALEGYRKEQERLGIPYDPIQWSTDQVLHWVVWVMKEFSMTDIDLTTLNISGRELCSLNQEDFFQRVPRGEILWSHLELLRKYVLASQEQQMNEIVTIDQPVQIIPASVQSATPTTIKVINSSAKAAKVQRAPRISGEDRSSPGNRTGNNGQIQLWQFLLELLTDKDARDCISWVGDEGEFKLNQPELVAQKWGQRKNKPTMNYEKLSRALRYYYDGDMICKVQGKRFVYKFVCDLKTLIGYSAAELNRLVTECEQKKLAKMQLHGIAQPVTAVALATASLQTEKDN
The note with it: protein: recombinant; tags: N-terminal GST; dsDNA, one strand shown. The method in brief:
as §1

The target of experiment [4] is T4, ERG (Homo sapiens, UniProt P11308 1-479).
T4 sequence: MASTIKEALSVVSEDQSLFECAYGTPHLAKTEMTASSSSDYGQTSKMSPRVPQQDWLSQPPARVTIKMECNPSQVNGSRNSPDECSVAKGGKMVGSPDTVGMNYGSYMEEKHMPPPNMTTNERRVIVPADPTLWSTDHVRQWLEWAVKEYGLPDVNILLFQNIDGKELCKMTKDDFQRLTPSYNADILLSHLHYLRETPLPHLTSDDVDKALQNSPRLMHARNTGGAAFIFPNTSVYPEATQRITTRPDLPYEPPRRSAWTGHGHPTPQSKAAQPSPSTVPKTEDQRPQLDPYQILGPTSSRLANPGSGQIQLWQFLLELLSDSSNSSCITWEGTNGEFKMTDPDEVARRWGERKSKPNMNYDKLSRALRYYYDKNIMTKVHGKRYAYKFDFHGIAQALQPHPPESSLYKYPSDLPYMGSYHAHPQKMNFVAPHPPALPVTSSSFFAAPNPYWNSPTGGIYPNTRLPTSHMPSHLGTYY
The note with it: protein: recombinant; tags: N-terminal GST; dsDNA, one strand shown. The method in brief: as §1

In experiment [5] the target is ELF1 (Homo sapiens, UniProt P32519 1-619). The settings on record: protein: recombinant; tags: N-terminal GST; dsDNA, one strand shown. The method, boiled down:
as §1

In experiment [6] the target is T5, EHF (Homo sapiens, UniProt Q9NZC4 1-300).
T5 sequence: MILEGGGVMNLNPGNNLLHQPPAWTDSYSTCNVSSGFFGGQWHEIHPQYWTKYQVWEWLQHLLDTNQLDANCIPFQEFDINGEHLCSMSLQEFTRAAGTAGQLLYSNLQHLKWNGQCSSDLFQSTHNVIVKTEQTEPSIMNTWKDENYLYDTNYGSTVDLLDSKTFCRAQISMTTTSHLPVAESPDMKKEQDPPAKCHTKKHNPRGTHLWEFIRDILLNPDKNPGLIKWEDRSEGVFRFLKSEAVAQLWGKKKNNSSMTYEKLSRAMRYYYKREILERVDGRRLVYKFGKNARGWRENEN
The settings on record: protein: recombinant; tags: N-terminal GST; dsDNA, one strand shown. The method in brief:
as §1

Experiment [7] addresses SPI1 (Homo sapiens, UniProt P17947 1-270). The note with it: protein: recombinant; tags: N-terminal GST; dsDNA, one strand shown. The method in brief: as §1
Experiment [8] concerns the target SPIB (Homo sapiens, UniProt Q01892 1-262). The settings on record: protein: recombinant; tags: N-terminal GST; dsDNA, one strand shown. The method in brief:
as §1

The target of experiment [9] is T6, ELK3 (Homo sapiens, UniProt P41970 1-407).
T6 sequence: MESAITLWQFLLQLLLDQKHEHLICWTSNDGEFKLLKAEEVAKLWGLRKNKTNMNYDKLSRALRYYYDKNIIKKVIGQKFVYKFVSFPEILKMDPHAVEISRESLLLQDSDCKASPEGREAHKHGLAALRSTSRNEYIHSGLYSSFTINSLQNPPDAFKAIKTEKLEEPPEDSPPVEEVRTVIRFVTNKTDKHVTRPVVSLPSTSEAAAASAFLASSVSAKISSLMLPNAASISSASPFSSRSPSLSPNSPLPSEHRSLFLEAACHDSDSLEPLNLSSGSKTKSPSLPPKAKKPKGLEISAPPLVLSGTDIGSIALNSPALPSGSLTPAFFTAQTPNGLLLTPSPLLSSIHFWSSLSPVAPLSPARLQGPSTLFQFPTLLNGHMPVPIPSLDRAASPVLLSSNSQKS
The settings on record: protein: recombinant; tags: N-terminal GST; dsDNA, one strand shown. The method in brief: as §1

Experiment [10] deals with T7, FEV (Homo sapiens, UniProt Q99581 1-238).
T7 sequence: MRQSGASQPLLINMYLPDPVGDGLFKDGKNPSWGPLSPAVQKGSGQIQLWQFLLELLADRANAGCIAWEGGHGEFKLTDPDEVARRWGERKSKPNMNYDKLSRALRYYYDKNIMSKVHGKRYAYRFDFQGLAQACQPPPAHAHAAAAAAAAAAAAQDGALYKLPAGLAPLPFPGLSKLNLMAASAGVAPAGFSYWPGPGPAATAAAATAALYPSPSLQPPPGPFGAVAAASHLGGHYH
The note with it: protein: recombinant; tags: N-terminal GST; dsDNA, one strand shown. The method in brief:
as §1

Experiment [11] addresses ETV5 (Homo sapiens, UniProt P41161 1-510). The note with it: protein: recombinant; tags: N-terminal GST; dsDNA, one strand shown. The method, boiled down:
as §1

Experiment [12] addresses HSF1 (Homo sapiens, UniProt Q00613 1-529). The note with it: protein: recombinant; tags: N-terminal GST; chain copies: 3; dsDNA, one strand shown. The method in brief:
as §1

The target of experiment [13] is ELF4 (Homo sapiens, UniProt Q99607 1-663). The note with it: protein: recombinant; tags: N-terminal GST; dsDNA, one strand shown. The method, boiled down: as §1
In experiment [14] the target is T8, ELK4 (Homo sapiens, UniProt P28324-2 1-405).
T8 sequence: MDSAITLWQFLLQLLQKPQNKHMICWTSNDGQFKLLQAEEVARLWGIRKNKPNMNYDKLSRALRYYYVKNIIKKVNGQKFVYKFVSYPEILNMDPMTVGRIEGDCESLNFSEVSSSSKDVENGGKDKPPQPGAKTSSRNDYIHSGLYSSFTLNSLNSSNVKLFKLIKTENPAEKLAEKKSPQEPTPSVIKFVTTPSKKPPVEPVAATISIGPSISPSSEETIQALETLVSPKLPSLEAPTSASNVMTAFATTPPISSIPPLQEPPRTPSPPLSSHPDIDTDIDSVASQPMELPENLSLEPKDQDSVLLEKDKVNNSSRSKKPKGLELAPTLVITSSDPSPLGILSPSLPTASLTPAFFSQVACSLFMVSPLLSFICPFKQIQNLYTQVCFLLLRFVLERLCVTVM
The settings on record: protein: recombinant; tags: N-terminal GST; dsDNA, one strand shown. The method in brief:
as §1

The target of experiment [15] is T9, ETV2 (Homo sapiens, UniProt O00321 1-342).
T9 sequence: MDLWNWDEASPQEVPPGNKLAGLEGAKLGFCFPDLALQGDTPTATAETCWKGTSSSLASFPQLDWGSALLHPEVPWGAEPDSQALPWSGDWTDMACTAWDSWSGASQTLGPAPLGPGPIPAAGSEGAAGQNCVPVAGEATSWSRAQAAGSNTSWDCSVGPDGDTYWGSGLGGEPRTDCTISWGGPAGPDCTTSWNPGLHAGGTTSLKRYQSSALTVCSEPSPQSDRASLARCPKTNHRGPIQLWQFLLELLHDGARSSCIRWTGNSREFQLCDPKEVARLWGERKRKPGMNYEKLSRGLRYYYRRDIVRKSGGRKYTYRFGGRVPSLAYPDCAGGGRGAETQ
The note with it: protein: recombinant; tags: N-terminal GST; dsDNA, one strand shown. The method in brief: as §1

Experiment [16] has as its target T10, ELF3 (Homo sapiens, UniProt P78545 1-371).
T10 sequence: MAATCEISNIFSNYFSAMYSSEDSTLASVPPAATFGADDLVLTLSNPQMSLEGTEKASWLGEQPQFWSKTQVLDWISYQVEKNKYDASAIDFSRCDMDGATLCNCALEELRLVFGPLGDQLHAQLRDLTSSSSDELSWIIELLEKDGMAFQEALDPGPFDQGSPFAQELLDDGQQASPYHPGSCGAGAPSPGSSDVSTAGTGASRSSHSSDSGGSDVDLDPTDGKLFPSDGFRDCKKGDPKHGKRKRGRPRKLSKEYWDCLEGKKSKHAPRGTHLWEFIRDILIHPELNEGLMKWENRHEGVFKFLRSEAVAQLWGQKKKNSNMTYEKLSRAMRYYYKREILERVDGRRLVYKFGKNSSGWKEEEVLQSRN
The settings on record: protein: recombinant; tags: N-terminal GST; dsDNA, one strand shown. The method in brief:
as §1

For experiment [17], the target named is CRX (Homo sapiens, UniProt O43186 1-299). The settings on record: protein: recombinant; tags: N-terminal GST; dsDNA, one strand shown. The method, boiled down: as §1
The target in experiment [18] is ETV1 (Homo sapiens, UniProt P50549 1-477). The settings on record: protein: recombinant; tags: N-terminal GST; dsDNA, one strand shown. The method, boiled down: as §1
ETV1, sequence (P50549 whole entry): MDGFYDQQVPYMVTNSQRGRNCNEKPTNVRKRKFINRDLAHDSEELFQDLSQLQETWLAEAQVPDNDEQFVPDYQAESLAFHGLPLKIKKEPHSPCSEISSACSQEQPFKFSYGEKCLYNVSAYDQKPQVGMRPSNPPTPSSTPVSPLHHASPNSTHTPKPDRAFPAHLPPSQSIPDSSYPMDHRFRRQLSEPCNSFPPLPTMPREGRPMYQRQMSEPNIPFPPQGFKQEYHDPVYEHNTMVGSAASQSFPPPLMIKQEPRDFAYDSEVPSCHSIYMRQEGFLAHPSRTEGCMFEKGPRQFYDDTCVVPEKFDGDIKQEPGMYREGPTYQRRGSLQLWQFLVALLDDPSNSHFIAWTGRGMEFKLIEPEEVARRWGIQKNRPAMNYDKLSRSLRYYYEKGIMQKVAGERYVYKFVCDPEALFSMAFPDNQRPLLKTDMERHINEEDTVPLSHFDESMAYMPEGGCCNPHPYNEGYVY

ELF4, sequence (Q99607 whole entry): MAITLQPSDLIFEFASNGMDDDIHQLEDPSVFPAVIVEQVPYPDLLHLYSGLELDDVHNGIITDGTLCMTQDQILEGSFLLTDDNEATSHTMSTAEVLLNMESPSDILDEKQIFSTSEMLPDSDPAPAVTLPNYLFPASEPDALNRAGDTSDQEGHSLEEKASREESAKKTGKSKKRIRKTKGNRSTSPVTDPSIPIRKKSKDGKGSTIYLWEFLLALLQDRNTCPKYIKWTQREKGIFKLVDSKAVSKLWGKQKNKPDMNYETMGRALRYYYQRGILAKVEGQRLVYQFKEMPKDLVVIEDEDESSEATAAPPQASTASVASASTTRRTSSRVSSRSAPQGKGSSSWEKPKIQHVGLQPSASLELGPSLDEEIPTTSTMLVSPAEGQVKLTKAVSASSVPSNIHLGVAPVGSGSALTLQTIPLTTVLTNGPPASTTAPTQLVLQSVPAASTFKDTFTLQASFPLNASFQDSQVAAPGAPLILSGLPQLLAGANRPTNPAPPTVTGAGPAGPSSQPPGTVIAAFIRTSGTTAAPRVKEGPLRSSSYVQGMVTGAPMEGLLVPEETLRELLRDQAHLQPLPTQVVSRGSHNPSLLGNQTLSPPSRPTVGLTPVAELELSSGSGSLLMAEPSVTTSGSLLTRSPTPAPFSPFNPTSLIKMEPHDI
SPIB, sequence (Q01892 whole entry): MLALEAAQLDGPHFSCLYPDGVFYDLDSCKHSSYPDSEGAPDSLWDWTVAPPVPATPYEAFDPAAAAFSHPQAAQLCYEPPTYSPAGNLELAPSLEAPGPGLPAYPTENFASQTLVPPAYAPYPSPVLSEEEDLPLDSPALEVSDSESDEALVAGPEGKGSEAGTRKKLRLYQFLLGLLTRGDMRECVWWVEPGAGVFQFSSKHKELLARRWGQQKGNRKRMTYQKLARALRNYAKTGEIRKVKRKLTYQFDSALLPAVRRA
ELF1, sequence (P32519 whole entry): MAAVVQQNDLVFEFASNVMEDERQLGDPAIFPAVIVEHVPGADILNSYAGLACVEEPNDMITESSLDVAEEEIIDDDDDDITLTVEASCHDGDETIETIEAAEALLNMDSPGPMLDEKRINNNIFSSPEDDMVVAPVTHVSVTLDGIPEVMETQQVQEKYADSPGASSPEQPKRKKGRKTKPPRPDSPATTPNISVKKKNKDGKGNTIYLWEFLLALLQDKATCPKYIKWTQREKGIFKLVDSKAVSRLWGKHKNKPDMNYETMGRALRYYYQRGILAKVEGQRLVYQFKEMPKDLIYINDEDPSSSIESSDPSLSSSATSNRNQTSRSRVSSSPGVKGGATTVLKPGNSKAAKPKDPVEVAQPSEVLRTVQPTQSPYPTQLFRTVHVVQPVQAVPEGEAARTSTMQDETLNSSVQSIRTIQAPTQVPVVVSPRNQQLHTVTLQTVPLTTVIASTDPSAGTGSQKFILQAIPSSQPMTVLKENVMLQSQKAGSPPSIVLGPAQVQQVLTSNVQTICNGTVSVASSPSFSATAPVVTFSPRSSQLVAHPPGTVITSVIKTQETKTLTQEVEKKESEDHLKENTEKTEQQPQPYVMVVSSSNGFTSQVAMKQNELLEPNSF
ETV5, sequence (P41161 whole entry): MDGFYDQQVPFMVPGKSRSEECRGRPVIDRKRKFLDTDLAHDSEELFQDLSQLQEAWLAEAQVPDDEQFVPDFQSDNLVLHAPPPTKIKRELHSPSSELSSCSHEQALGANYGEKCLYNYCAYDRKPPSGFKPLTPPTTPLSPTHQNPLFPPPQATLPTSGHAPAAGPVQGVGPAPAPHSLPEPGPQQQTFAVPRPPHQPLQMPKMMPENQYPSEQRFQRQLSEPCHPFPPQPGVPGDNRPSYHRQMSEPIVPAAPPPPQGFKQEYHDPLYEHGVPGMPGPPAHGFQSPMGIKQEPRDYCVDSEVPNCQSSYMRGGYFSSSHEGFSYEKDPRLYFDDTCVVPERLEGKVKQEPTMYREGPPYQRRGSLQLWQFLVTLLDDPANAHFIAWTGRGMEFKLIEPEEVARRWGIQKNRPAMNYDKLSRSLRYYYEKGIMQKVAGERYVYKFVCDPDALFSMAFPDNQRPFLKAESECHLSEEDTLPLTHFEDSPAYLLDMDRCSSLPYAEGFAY
HSF1, sequence (Q00613 whole entry): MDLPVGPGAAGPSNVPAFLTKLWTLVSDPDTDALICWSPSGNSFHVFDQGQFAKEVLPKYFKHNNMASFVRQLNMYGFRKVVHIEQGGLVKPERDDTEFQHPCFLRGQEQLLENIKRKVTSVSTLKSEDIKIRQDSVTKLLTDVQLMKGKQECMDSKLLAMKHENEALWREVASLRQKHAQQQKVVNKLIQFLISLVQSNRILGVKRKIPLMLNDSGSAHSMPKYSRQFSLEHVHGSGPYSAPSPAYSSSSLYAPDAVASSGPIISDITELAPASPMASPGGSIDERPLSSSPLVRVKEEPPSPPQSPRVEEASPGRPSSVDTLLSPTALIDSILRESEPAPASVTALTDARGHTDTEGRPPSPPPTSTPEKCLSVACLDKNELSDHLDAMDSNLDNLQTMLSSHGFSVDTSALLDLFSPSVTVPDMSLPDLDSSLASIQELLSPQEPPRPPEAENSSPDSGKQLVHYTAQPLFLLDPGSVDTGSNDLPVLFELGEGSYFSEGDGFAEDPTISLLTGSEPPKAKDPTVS
CRX, sequence (O43186 whole entry): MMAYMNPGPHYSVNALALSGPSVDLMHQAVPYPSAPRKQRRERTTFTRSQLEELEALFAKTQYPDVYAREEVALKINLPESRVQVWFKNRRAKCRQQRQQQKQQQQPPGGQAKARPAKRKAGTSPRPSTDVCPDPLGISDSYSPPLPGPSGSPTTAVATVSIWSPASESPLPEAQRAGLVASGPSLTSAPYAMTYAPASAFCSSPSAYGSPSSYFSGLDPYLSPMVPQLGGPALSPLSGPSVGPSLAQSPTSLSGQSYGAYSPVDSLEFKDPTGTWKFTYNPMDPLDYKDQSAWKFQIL

Regarding AACCAT, the binding signal in experiment [1] is 1.14 fold enrichment (6-mer frequency, TF over GST control); in [2], 1.17 fold enrichment (6-mer frequency, TF over GST control); in experiment [3], 1.16 fold enrichment (6-mer frequency, TF over GST control); in [4] it was 1.2 fold enrichment (6-mer frequency, TF over GST control); in experiment [5], 1.18 fold enrichment (6-mer frequency, TF over GST control); in [6], 1.22 fold enrichment (6-mer frequency, TF over GST control). In addition, the binding signal was 1.12 fold enrichment (6-mer frequency, TF over GST control) in [7]; 1.12 fold enrichment (6-mer frequency, TF over GST control) in experiment [8]; 1.28 fold enrichment (6-mer frequency, TF over GST control) in experiment [9]; 1.15 fold enrichment (6-mer frequency, TF over GST control) in experiment [10]; 1.15 fold enrichment (6-mer frequency, TF over GST control) in experiment [11]; 1.15 fold enrichment (6-mer frequency, TF over GST control) in experiment [12]. The binding signal is 1.15 fold enrichment (6-mer frequency, TF over GST control) in experiment [13]; 1.21 fold enrichment (6-mer frequency, TF over GST control) in [14]; 1.2 fold enrichment (6-mer frequency, TF over GST control) in [15]; 1.1 fold enrichment (6-mer frequency, TF over GST control) in experiment [16]; 1.05 fold enrichment (6-mer frequency, TF over GST control) in [17]; 1.06 fold enrichment (6-mer frequency, TF over GST control) in experiment [18].
